Test results reported in PubChem BioAssay (NCI).
Where “and” joins values, the source holds several entries; their conditions need not be identical. Equal entries are not always repeated. Compounds without any hit were thinned out: in the full panel of roughly 79,000, 15% have a hit. A number with no mark means an inactive call. Calls of active or inactive are those of the source. Cut-off read from the data, not from the text of the source: active = growth inhibition above about 70%; inactive = the rest.

What was measured:
[1] = NCI Yeast Anticancer Drug Screen. Data for the rad50 strain (AID 155);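 note: 0% = growth of vehicle-only cultures of the same strain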; conditions: S. cerevisiae rad50 strain growth inhibition; at 50.0 µM; hits give high values
Procedure, shortened: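 Inhibition values express reduced yeast growth in compound-treated cultures relative to vehicle-treated controls.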

[2] = NCI Yeast Anticancer Drug Screen. Data for the sgs1 mgt1 strain (AID 161);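 note: 0% = growth of cultures given vehicle only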; conditions: S. cerevisiae sgs1 mgt1 strain, hits give high values
Procedure, shortened: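 Mutant yeast exposed to compound; growth scored against vehicle-only wells.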

[3] = NCI Yeast Anticancer Drug Screen. Data for the cln2 rad14 strain (AID 165);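 note: 0% = growth equal to vehicle treated cultures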; conditions: S. cerevisiae cln2 rad14 strain, hits give high values
Procedure, shortened: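 Growth of compound-exposed yeast (cln2 rad14 genotype) measured and expressed as inhibition relative to vehicle.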

[4] = NCI Yeast Anticancer Drug Screen. Data for the bub3 strain (AID 167); conditions: S. cerevisiae bub3 mutant strain, hits give high values
Procedure, shortened: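 Steps: expose the mutant yeast strain to compound; grow alongside vehicle-treated cultures; measure growth; express inhibition against the vehicle cultures.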

[5] = NCI Yeast Anticancer Drug Screen. Data for the mlh1 rad18 strain (AID 175); conditions: S. cerevisiae mlh1 rad18 strain growth inhibition, hits give high values
Procedure, shortened: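 In this whole-cell yeast screen, a strain with altered DNA damage repair is challenged with compound, and its growth is measured against matched vehicle-treated controls.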

[6] = NCI Yeast Anticancer Drug Screen. Data for the mec2-1 strain (AID 157); conditions: S. cerevisiae mec2-1 strain, hits give high values
Procedure, shortened: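 Test agents were screened against the mec2-1 yeast strain, with defined DNA repair or cell cycle alteration. Growth was scored as inhibition against vehicle-only controls.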

[7] = at 5.0 µM (retest, dose inferred, filed as 0.5)
[8] = at 50.0 µM (retest, dose inferred, filed as 5.0)

| Structure (SMILES) | growth inhibition [1] | growth inhibition ([2]; at 50.0 µM) | growth inhibition ([3]; at 50.0 µM) | growth inhibition ([4]; at 50.0 µM) | growth inhibition ([5]; at 50.0 µM) | growth inhibition ([6]; at 50.0 µM) | growth inhibition [6, 7] | growth inhibition [6, 8] | growth inhibition [2, 7] | growth inhibition [2, 8] | growth inhibition [3, 7] | growth inhibition [3, 8] | growth inhibition [4, 7] | growth inhibition [4, 8] | growth inhibition [5, 7] | growth inhibition [5, 8] |
| --- | --- | --- | --- | --- | --- | --- | --- | --- | --- | --- | --- | --- | --- | --- | --- | --- |
| CC(C)CC(N)C(=O)O (stereo not given) | -6% and -19.2% | -3.25% and -31.2% | -11.1% and -34% | 5.7% and -8.45% | 6.15% and -40.9% |  |  |  |  |  |  |  |  |  |  |  |
| OC1C2CCCCN2C[C@@H](O)[C@H]1O (stereo not given in full) |  | 22.1% | 22.6% | 12% | -34% | 11.9% |  |  |  |  |  |  |  |  |  |  |
| CCCCSP(SCCCC)N1CCCCC1 |  | 91.3% (active) | 31.1% | 79.8% (active) | 88% (active) | 89.4% (active) |  |  |  |  |  |  |  |  |  |  |
| [C-]#[O+].[C-]#[O+].[Mo].[N-]=Nc1ccc([N+](=O)[O-])cc1.[c-]1[c-][c-][cH-][c-]1 |  | 84.9% (active) | 8.7% | 4.95% | 79.3% (active) | 21.3% | -6% | 55% | 2% | 86% (active) | 9% | 26% | -12% | 71% (active) | 2% | 75% (active) |
| C=CCC1(CC=C)C(=O)N(C)C(=O)N(C)C1=O | 7.25% |  | 8.45% | 5.2% | -6.95% | 13.7% |  |  |  |  |  |  |  |  |  |  |
| O=[N+]([O-])c1ccc(Cl)c([N+](=O)[O-])c1 | 99.2% (active) | 99.2% (active) | 96.3% (active) | 98.7% (active) | 99.2% (active) |  |  |  |  |  |  |  |  |  |  |  |
| COc1cc2c(cc1O)N=C[C@@H]1CCC(O)N1C2=O (mixture of isomers) |  | 19.2% | 58.8% | -2.2% | 3.9% | 16.3% |  |  |  |  |  |  |  |  |  |  |
| COc1cccc(C2N(Cc3ccc(N(CCCl)CCCl)cc3C)CCCN2Cc2ccc(N(CCCl)CCCl)cc2C)c1O |  | 64.5% | -12.6% | 0.75% | 40.1% | 10.2% | -2% | 96% (active) | -2% | 97% (active) | -5% | 82% (active) | -6% | 89% (active) | 8% | 93% (active) |
| C[C@]12CC[C@H](O)C[C@H]1CC[C@@H]1[C@@H]2CC[C@]2(C)[C@@H](C3=CC(=O)OC3)[C@@H](O)C[C@]12O | -6.05% | 2.35% | -16.8% | -0.15% | 8.1% |  |  |  |  |  |  |  |  |  |  |  |
| O=c1s[se]c2ccccc12 |  | 90.1% (active) | 92.2% (active) | 89.8% (active) | 91.9% (active) | 87.1% (active) | 13% | 99% (active) | 17% | 99% (active) | 21% | 98% (active) | -2% | 99% (active) | 25% | 97% (active) |
| COc1cc2c(cc1OC)C1CC(OC(=O)c3ccccc3)(c3nccc4cc(OC)c(OC)cc34)CCN1CC2 (stereo not given) |  | 20.6% | 4.95% | -0.8% | 32.5% | 13.9% |  |  |  |  |  |  |  |  |  |  |
| COc1ccc2n[se]nc2c1 | 46.4% | 26.9% | 11.6% | 51.6% | 21% |  |  |  |  |  |  |  |  |  |  |  |
| CC12CCC3C(CC=C4CC(SC(=N)N)CCC43C)C1CCC2=O (stereo not given) |  | 75.5% (active) | 59.7% | 66.8% | 59.6% | 48.3% | 5% | 51% | 21% | 72% (active) | 9% | 19% | 11% | 50% | 8% | 31% |
| COc1cc(C(=O)[O][Hg][CH2]C2CC(O)CC([CH2][Hg][O]C(=O)c3cc(OC)c(OC)c(OC)c3)O2)cc(OC)c1OC (stereo not given) |  | 99.6% (active) | 98.5% (active) | 99.1% (active) | 98.7% (active) | 99.6% (active) | 98% (active) | 99% (active) | 99% (active) | 99% (active) | 95% (active) | 96% (active) | 97% (active) | 99% (active) | 99% (active) | 99% (active) |
